# This is one part of a sample in which hits are shown more often than they occur.
# CHX counter: counter-screen for Shiga toxin inhibitors: cycloheximide protein synthesis inhibition; cell reporter, cycloheximide protein synthesis inhibition counterscreen; max response, %; 300,000 compounds, 12% hits; in the data active means max response mostly above about 13%, no sharp cut-off; inactive means mostly below about 14%; further: read at 38.3 µM for the half of the compounds with a filed dose; 0% is about no effect
# Shiga inhibitor: Shiga toxin inhibition | Vero cells, Shiga toxin protein synthesis inhibition reporter | inhibition, % at 38.7 µM | 290,000 compounds, 9.2% hits; in the data active means inhibition mostly above about 28%, no sharp cut-off; inactive means mostly below about 43%; further: 0% is about no effect
# Tb PYK inh: blocks Trypanosoma brucei pyruvate kinase; 410,000 compounds, 0.12% hits; AID 624173; Potency, µM (series often up to 76.8 µM), without a hit: at the top dose activity, negative = inhibition, usual class: inhibitors; TbPYK enzyme, Kinase-Glo Plus ATP luminescence, 45 min; Q57TT1; further: potency means the concentration at half of the fitted maximal effect; on the % scale 0 is the no-effect control and ±100 the full control effect; nearly all actives have a fitted effect of over 50% in size
#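 Assay buffer: 50 mM TEA pH 7.2, 100 mM KCl, 10 mM MgCl2, 0.05% BSA, 0.01% Tween-20. Pyruvate kinase from T. brucei plus substrate met compound, then ADP (130 uM final). Luminescence was read post 45 min RT.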
# LmPK inh: blocks Leishmania mexicana pyruvate kinase activity; purified LmPK, Kinase-Glo ATP luminescence, 1 h; AID 1721; 290,000 compounds, 0.37% hits; Potency, µM (series often up to 57.5 µM), without a hit: at the highest dose activity change, negative = inhibition, hits mostly inhibitors; further: potency means the concentration at half of the fitted maximal effect; on the % scale 0 is the no-effect control and ±100 the full control effect
# Target sequence (Q27686 whole entry, looked up): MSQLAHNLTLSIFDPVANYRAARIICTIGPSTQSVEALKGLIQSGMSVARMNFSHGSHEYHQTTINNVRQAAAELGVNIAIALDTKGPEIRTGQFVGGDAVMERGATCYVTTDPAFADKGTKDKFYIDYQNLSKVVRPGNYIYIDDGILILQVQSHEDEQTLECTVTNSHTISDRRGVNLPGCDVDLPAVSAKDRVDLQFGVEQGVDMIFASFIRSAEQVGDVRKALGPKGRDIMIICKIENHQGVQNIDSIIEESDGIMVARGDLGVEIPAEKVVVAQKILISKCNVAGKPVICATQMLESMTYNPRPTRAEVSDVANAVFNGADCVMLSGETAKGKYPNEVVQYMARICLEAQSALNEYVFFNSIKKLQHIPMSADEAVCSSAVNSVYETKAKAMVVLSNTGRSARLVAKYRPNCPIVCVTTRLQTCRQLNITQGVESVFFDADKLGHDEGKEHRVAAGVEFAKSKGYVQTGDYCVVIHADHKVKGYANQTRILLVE
#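 Purified LmPK (0.1 nM) converted ADP (0.1 mM) to ATP with PEP (0.5 mM) in imidazole buffer pH 7.2 with KCl and MgCl2, 1 h at room temperature. ATP was read by Kinase-Glo luminescence; data normalized to uninhibited and no-enzyme controls.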
# RE007 growth inh: less growth of the S. pombe RE007 Vpr strain. S. pombe RE007 Vpr strain, BacTiter-Glo ATP luminescence, 24 h. Potency, µM (series often up to 92.2 µM), for the others: at the top dose activity change, negative = less growth, usual class: inhibitors. 360,000 compounds, 0.21% hits. AID 651644; active means well fitted falling curve with a large enough effect; inconclusive means small, poorly fitted or top-dose-only effect; inactive means no such curve, though single readings can be large or run the other way; further: potency means the concentration at half of the fitted maximal effect; on the % scale 0 is the no-effect control and ±100 the full control effect; nearly all actives have a fitted effect of over 50% in size
#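 Fission yeast strain RE007, carrying one chromosomally integrated HIV-1 vpr copy, was seeded at OD 0.01 in PMG+AL medium with 23 nL pinned compound. After 24 h at 30 °C and 99% humidity, viability was read by BacTiter-Glo luminescence.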
# Giardia FBPA inh-1: inhibitors of Giardia lamblia fructose-1,6-bisphosphate aldolase | A8B2U2 | purified Giardia FBPA | Potency, µM (series often up to 59.6 µM), for the others: at the highest dose activity, negative = inhibition, actives largely listed as inhibitors | 290,000 compounds, 0.71% hits | AID 2451; further: potency means the concentration at half of the fitted maximal effect; on the % scale 0 is the no-effect control and ±100 the full control effect; nearly all actives have a fitted effect of over 55% in size
# Target sequence (A8B2U2 whole entry, looked up): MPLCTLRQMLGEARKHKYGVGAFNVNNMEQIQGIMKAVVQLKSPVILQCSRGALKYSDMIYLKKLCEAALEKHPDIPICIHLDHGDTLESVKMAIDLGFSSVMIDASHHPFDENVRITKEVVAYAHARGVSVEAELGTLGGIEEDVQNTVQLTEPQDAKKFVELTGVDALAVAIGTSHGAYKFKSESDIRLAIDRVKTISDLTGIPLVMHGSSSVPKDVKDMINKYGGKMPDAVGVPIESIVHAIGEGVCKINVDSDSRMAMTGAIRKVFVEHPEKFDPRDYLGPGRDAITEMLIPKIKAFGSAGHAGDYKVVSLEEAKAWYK
#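 Giardia FBPA (40 nM reagent) was preincubated 10 min at RT with compound (up to 57.5 uM final), then substrate plus GAPDH/TPI/NAD/arsenate coupling system with diaphorase/resazurin was added; resorufin fluorescence (525/598 nm) was read after 20 min.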
# Giardia growth: Giardia lamblia growth inhibition. Potency, µM (highest dose often 57.5 µM), for inactives: at the top dose activity change, negative = inhibition, usual class: inhibitors. shares compounds with Giardia FBPA inh-1. 1,500 compounds, 5% hits. Giardia lamblia trophozoite growth inhibition;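 further: potency means the concentration at half of the fitted maximal effect; trophozoites exposed to compound for 48 h at 37 °C; on the % scale 0 is the no-effect control and ±100 the full control effect; nearly all actives have a fitted effect of over 70% in size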
# Mammalian tox: mammalian cytotoxicity of Giardia aldolase inhibitor hits | shares compounds with Giardia FBPA inh-1 | mammalian cell viability counter-screen, qHTS | Potency, µM (top dose mostly 57.5 µM), inactives show top-dose viability change, negative = toxicity, hits mostly inhibitors | 1,500 compounds, 4% hits;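 further: Chinese hamster ovary cells used as mammalian cytotoxicity surrogate; viability measured as cellular ATP by luminescence; potency means the concentration at half of the fitted maximal effect; compound exposure lasted 48 h before reading; on the % scale 0 is the no-effect control and ±100 the full control effect; nearly all actives have a fitted effect of over 60% in size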
# Giardia FBPA inh-2: confirmation of Giardia fructose-bisphosphate aldolase inhibitors; Potency, µM (series often up to 57.5 µM), for inactives: top-dose activity change, negative = inhibition, hits mostly inhibitors; shares compounds with Giardia FBPA inh-1; 1,500 compounds, 5% hits; purified Giardia aldolase enzyme activity, qHTS; further: potency means the concentration at half of the fitted maximal effect; on the % scale 0 is the no-effect control and ±100 the full control effect; nearly all actives have a fitted effect of over 45% in size
# Rabbit FBPA inh: rabbit FBP aldolase inhibition by Giardia aldolase hits; Rabbit muscle FBPA enzyme inhibition, selectivity counter-screen; AID 2794; 1,500 compounds, 4% hits; shares compounds with Giardia FBPA inh-1; Potency, µM (titrated, usually from 57.5 µM), for inactives: top-dose activity, negative = inhibition, hits mostly inhibitors; further: potency means the concentration at half of the fitted maximal effect; on the % scale 0 is the no-effect control and ±100 the full control effect; nearly all actives have a fitted effect of over 60% in size
# GAPDH counter: GAPDH inhibition flagged for Giardia aldolase hits; 1,500 compounds, 6% hits; shares compounds with Giardia FBPA inh-1; AID 2795; Potency, µM (highest dose often 57.5 µM), without a hit: at the top dose activity change, negative = inhibition, actives largely listed as inhibitors; GAPDH coupling enzyme counterscreen, biochemical, qHTS; further: potency means the concentration at half of the fitted maximal effect; on the % scale 0 is the no-effect control and ±100 the full control effect; nearly all actives have a fitted effect of over 55% in size
# * = called active by the depositor; ? = inconclusive; · = no result shown; [ ] = another dose, or the depositor's remark. Unless noted, the call rests on the fitted dose curve; in most records, active means well fitted curve in the direction sought with a large enough effect; inconclusive means small, poorly fitted or top-dose-only effect, or another doubt; inactive means no such curve, though single readings can be large; an effect the other way counts as inactive or inconclusive.
SMILES,CHX counter,Shiga inhibitor,Tb PYK inh,LmPK inh,RE007 growth inh,Giardia FBPA inh-1,Giardia growth,Mammalian tox,Giardia FBPA inh-2,Rabbit FBPA inh,GAPDH counter
COc1ccccc1CCNC(=O)c1ccc(NC(=O)CC2SC(N3CCCCC3)=NC2=O)cc1 (configuration not stated),·,·,0%,·,-3%,·,·,·,·,·,·
O=C(O)c1ccc[nH]c1=S,-2,-5,-3%,-6%,-4%,4.5µM*,27%[38.3 µM],-7%,2%,0%,9%
CC(C)(C)c1ccccc1OCCCCCn1ccnc1,12,16,47%,-1%,-10%,18µM*,68%,8%,-14%,-20%,-13%
O=C(Nc1nnc(C2=COCCO2)o1)c1ccc(S(=O)(=O)N2CCOCC2)cc1,-2,-4,6%,6%[11.5 µM],11%,20µM*,?,-5%,3%,5%,6%
O=C(N/N=C/c1ccncc1)c1nc2ccccc2c(=O)[nH]1,17*,32,8%,2%,1%,11µM*,11%,24%,-9%,-17%,0%
O=C(Nc1ccc(N2CCOCC2)cc1)c1cnsn1,1,-13,-8%,?,·,-21%,·,·,·,·,·
O=C(N/N=C/c1ccc([N+](=O)[O-])o1)c1cc(-c2ccncc2)nc2ccccc12,2,27,-8%,3%,-21%,-10%,·,·,·,·,·
CC(=O)N[C@H](CC(C)C)C(=O)O,·,·,2%,·,·,4%,·,·,·,·,·
OC(CN1CCCC1)Cn1ccc2ccccc21 (configuration not stated),-4,-3,23%,0%,-8%,?,·,·,·,·,·
CN(C)S(=O)(=O)c1ccc2c(c1)N(CC(=O)N1CCN(c3ccc(F)cc3)CC1)CCS2,·,·,6%,·,·,·,·,·,·,·,·
Cc1cc(C)cc(N2C(=O)CC(Sc3ncn[nH]3)C2=O)c1 (configuration not stated),-2,-18,-15%,-3%,-8%,20µM*,22%,-4%,4%,4%,11%
S=c1[nH]nc(-c2cnccn2)n1-c1ccccc1,2,3,?,-1%,-8%,-29%,·,·,·,·,·
CC(C)c1ccc(Nc2cc(C(=O)NCCc3ccccc3)c3ccccc3n2)cc1,·,·,-5%,·,·,·,·,·,·,·,·
O=S(=O)(/N=C(/NC(=S)Nc1ccccc1)c1ccccc1)c1ccc(Cl)cc1,41*,101*,0%,0%,-23%,18µM*,?,10%,4%,12%,18%
CCC(Oc1ccccc1)C(=O)Nc1ncc([N+](=O)[O-])s1 (configuration not stated),2,12,-2%,16%,-6%,28%,·,·,·,·,·
Cc1cccc(C)c1OCCCn1ccnc1,2,3,-2%,-9%,3%,22µM*,9%,33%,7%,3%,17%
O=C1NC(=O)/C(=C/c2ccc(-c3cc(C(=O)O)ccc3Cl)o2)S1,-1,-7,-16%,-17%,9%,32µM*,64%,8%,2%,-2%,9%
Cc1cc(Sc2nc(N)ncc2[N+](=O)[O-])ncn1,5,-7,11%,0%,7%,18µM*,-6%[10.4 µM],?,1%,15%,0%
Nc1ncnc(NNC(=O)CNC(=O)c2c(F)cccc2Cl)c1[N+](=O)[O-],2,-15,0%,1%,9%,16µM*,-16%,-3%,-2%,5%,0%
CN1CCN(S(=O)(=O)c2ccc(NC(=O)COc3ccccc3)cc2)CC1,-1,44,5%,0%,-6%,1%,·,·,·,·,·
NC(=S)N/N=C/c1ccc(C(F)(F)F)cc1,7,10,-10%,-1%,-4%,?,·,·,·,·,·
COc1ccc(-n2c(C)cc(/C=C3/SC(=O)N(CC(=O)N4CCOCC4)C3=O)c2C)cc1,6,-4,5%,-3%,-28%,?,·,·,·,·,·
COc1cc(CNn2cn[nH]c2=S)ccc1OCC(=O)NC(C)(C)C,-4,-5,?,1%,12%,10µM*,?,-1%,3%,-1%,13%
O=c1cc(O)c2sc(Nc3ccc(F)c(Cl)c3)nc2[nH]1,3,2,-18%,-1%,-6%,2µM*,0%[10.4 µM],4%,?,?,?
CCCCN(CC)C(=O)CCCn1c(=O)c2cccn2c2ccccc21,·,·,3%,·,·,·,·,·,·,·,·
SMILES,CHX counter,Shiga inhibitor,Tb PYK inh,LmPK inh,RE007 growth inh,Giardia FBPA inh-1,Giardia growth,Mammalian tox,Giardia FBPA inh-2,Rabbit FBPA inh,GAPDH counter
CC1NC(=O)c2cccnc2-n2c1nc1ccccc1c2=O (configuration not stated),·,·,3%,·,-28%,·,·,·,·,·,·
Cn1c(=O)c2c([nH]c(=S)n2CCCc2ccccc2)n(C)c1=O,-1,·,2.5µM*,-8%,13%,10µM*,-20%[10.4 µM],4%,6%,-17%,16%
CCCCC1CCC(C(=O)N(CCC(C)C)c2c(N)n(CCCC)c(=O)[nH]c2=O)CC1 (configuration not stated),·,·,-1%,·,5%,·,·,·,·,·,·
C=CCn1c(-c2ccccc2)n[nH]c1=S,-1,12,?,-14%,?,-19%,·,·,·,·,·
Cc1ccc(-c2nc3ccccc3s2)cc1NC(=O)c1ccc2c(c1)OCO2,6,24,-6%,3%,8%,0%,·,·,·,·,·
CCOc1ccccc1C(=O)Nc1cccc2ccccc12,10,-5,5%,-5%,-14%,2%,·,·,·,·,·
CCOc1cc(C=O)cc(N=Nc2cccc([N+](=O)[O-])c2)c1O,1,-6,-4%,-6%,-19%,13µM*,?,1%,-19%,-11%,-1%
CC1CCCCN1S(=O)(=O)c1ccc(C(=O)Nc2nnc(-c3ccco3)o2)cc1 (configuration not stated),-2,-16,3%,8%,?,?,·,·,·,·,·
CC(=O)c1ccc(N=Nc2c(C)[nH]n(-c3ccccc3)c2=O)cc1,-3,9,1%,-2%,0%,7.1µM*,?,-2%,5%,4%,5%
COc1ccc(S(=O)(=O)N2CCN(CC(=O)N3CCc4ccccc4C3)CC2)cc1OC,·,·,-2%,·,10%,·,·,·,·,·,·
